Reference: paper PMC4336329 (PLoS ONE, 2015)
The campaign covered roughly 310,000 compounds. About 14,000 (4.5%) showed an effect of 50% or more. The effect is printed as a negative number. Only a selection was taken, and strong results are over-represented in it overall.

Molecular target: human ether-à-go-go-related gene (hERG) potassium channel (human, UniProt Q12809)
Assay: primary screen, population patch clamp on CHO cells stably expressing hERG; higher = less effect of the substance
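Also: peak tail current of the secondary pulse compared with the same well before compound.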

human ether-à-go-go-related gene (hERG) potassium channel, sequence (Q12809 whole entry, looked up): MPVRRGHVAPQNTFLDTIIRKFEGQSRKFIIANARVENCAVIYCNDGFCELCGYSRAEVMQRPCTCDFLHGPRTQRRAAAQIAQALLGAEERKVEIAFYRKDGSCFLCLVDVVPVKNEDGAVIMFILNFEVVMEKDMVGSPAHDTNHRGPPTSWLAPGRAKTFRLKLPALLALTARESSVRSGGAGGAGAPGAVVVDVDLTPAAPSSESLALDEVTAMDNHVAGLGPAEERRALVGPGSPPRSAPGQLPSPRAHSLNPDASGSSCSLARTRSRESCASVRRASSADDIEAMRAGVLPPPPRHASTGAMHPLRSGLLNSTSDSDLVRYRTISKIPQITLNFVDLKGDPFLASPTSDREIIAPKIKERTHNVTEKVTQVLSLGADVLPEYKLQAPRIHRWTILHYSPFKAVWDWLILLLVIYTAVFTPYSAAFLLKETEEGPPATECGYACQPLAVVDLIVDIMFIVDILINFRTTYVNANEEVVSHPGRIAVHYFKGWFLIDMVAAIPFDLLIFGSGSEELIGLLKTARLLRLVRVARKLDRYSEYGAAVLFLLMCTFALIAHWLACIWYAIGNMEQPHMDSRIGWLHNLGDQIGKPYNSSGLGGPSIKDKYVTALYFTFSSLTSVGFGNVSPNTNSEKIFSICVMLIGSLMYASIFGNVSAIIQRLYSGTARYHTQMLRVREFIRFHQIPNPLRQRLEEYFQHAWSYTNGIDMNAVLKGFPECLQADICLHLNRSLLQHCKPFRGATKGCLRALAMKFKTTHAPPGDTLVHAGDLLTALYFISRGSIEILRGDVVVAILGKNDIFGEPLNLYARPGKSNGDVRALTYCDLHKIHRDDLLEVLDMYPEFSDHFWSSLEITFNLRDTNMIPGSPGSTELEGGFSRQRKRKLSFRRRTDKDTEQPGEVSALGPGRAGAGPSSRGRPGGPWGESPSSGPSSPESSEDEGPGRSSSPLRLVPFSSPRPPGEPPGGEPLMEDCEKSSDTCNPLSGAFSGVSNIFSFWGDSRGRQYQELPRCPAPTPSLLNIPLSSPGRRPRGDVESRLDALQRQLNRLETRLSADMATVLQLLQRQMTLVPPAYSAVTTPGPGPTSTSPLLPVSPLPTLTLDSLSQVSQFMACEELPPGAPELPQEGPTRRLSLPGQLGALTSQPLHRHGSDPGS

Row | Compound | hERG current change (%, negative = inhibition) at 10uM [%]
1 | COc1cccc(C(=O)Nc2cc(=O)n(C)c(=O)n2C)c1OC | 13.1
2 | O=C(c1ccc(CS(=O)Cc2ccc(Cl)cc2)o1)N1CCN(c2cccc(Cl)c2)CC1 (stereo not shown) | -52.7
3 | CCOC(=O)C1CCN(C(=O)Cn2nc(C)n3nc(-c4ccc(CC)cc4)cc3c2=O)CC1 | 5.33
4 | CN(C)CCNc1ncnc2oc(-c3ccccc3)c(-c3ccccc3)c12 | -60.7
5 | Cc1ccc2c(c1)C1CN(C)CCC1N2C(=O)c1cccc(S(=O)(=O)N2CC(C)CC(C)C2)c1.Cl (stereo not shown) | -44.8
6 | O=C(/C=C/c1cccc([N+](=O)[O-])c1)N1CCN(c2ccccc2F)CC1 | -38.9
7 | CC1CC(C)CN(S(=O)(=O)c2ccc(NC(=S)NC(=O)c3ccccc3)cc2)C1 (stereo not shown) | 8.01
8 | S=c1nccc(-c2ccc(Cl)cc2)[nH]1 | 15.4
9 | Cc1ccc(NC(=O)COc2cccc(-n3cnnn3)c2)cc1[N+](=O)[O-] | -0.307
10 | COc1ccc(-c2ccc(-c3noc(-c4ccccc4C)n3)c(OC)n2)cc1 | 6.35
11 | COc1ccc(C2c3ccc4ccccc4c3Oc3ncn(CCO)c(=N)c32)cc1 (stereo not shown) | -74.2
12 | COCCCNC(=O)c1cn(Cc2c(F)cccc2Cl)nn1 | -3.65
13 | C=CCc1cc(Cl)ccc1OCCCNC(C)CC.O=C(O)C(=O)O (stereo not shown) | -55.7
14 | O=C(CSc1nnc(NC(=O)c2ccc(F)cc2F)s1)NC1CCCC1 | 17.7
15 | Cc1ccc(NC(=S)Nc2c(C)n(C)n(-c3ccccc3)c2=O)cc1Cl | -22.7
16 | O=C(NC(Cc1c[nH]c2ccccc12)C(=O)O)c1cccs1 (stereo not shown) | 18.6
17 | COc1cccc(NC(=O)Cn2nc(Cc3cccnc3)c3ccccc3c2=O)c1 | -34.6
18 | COc1cccc(CNc2nc3ccccc3n2CCN2CCCCC2)c1 | -59.3
19 | CCn1nc(C(=O)OCC(=O)NCC(C)C)c2ccccc2c1=O | 0.00988
20 | Cc1cc(CNC(=O)CC2C(=O)NCCN2Cc2ccc(-c3ccccc3)cc2)nn1C (stereo not shown) | -4.68
21 | O=C(c1sc2ccccc2c1Cl)N1CCN(c2ncccn2)CC1 | -9.78
22 | CCN(CC)CCCn1c2c(c(SCC(=O)Nc3ccc(F)c(F)c3)nc1=O)CCC2 | -55.1
23 | COc1ccc(C2/C(=C(/O)c3ccc(C)cc3)C(=O)C(=O)N2CC2CCCO2)cc1OC (stereo not shown) | 20.8

Row | Compound | hERG current change (%, negative = inhibition) at 10uM [%]
24 | O=C(c1cnc2nc3ccccc3n2c1)c1cc(F)ccc1O | 2.44
25 | Cc1ccc(S(=O)(=O)NCCC(c2ccc(F)cc2)c2ccco2)cc1 (stereo not shown) | 10.8
26 | Cc1cccn2c(=O)c3cc(C(=O)NC4CCCCC4)n(C)c3nc12 | 12.5
27 | COc1ccc(C(=O)Nc2nc3ccccc3[nH]2)cc1S(=O)(=O)N1CCCC1 | -52.8
28 | Cl.FC(F)(F)c1ccc(CN2CCNCC2)cc1 | 0.155
29 | CC1CC(C)CN(C(=O)c2cc(-c3ccccn3)nc3ccccc23)C1 (stereo not shown) | -6.19
30 | O=C(NCCc1cccc(F)c1)[C@@H]1CSC2c3ccccc3C(=O)N21 (stereo partly shown) | -13.9
31 | COc1ccc(CN2CCN(c3ncnc4scc(-c5ccc(F)cc5)c34)CC2)cc1 | -65.8
32 | CCOc1ccc(NS(=O)(=O)c2ccc(C(=O)NC3CCN(Cc4ccccc4)CC3)cc2)cc1 | 3.07
33 | O=C(O)C(=O)O.OCCN(Cc1ccccc1)Cc1ccccc1O | 5.17
34 | O=C(c1noc2c1CCCC2)N1CCCC(N2CCN(c3ccccc3F)CC2)C1 (stereo not shown) | -28
35 | COCCn1c(C)cc(C(=O)CN2C(=O)NC3(CCCCCC3)C2=O)c1C | -27.8
36 | Cc1ccc(Cl)cc1N1CCN(C(=S)NCc2ccco2)CC1 | 37.1
37 | O=C(CC1CCCCC1)Nc1ccccc1-c1ccccc1 | 6.47
38 | COc1cc2c(c(OC)c1OC)-c1c(cc(OC)c(OC)c1OC)C[C@H](C)[C@H](C)C2 | -71.9
39 | Cc1ccc(C)c(OCCCCN2CCCCC2)c1.O=C(O)C(=O)O | -42.1
40 | O=C(NCc1cccc(C(F)(F)F)c1)C1CC2Cn3c(nc4ccccc43)C2N1Cc1ccccc1 (stereo not shown) | -57.8
41 | c1ccc(-c2ccc(-c3ccncn3)cc2)cc1 | 23.6
42 | CCCN1C2=NCCN2c2ccccc21.Cl | -9.75
43 | COc1cccc(-c2nn3c(-c4ccccn4)nnc3s2)c1 | -28
44 | CN(C1CCCCC1)S(=O)(=O)c1cccc(C(=O)OCC(=O)NC2CCCc3ccccc32)c1 (stereo not shown) | -13.9
45 | O=C(NCCN1CCOCC1)C1CC(=O)N(c2ccc(F)c(Cl)c2)C1 (stereo not shown) | -3.45
46 | COc1ccc(C(CNC(=O)c2cccc(S(=O)(=O)N(C)c3ccccc3)c2)N2CCCC2)cc1 (stereo not shown) | -60.2

Row | Compound | hERG current change (%, negative = inhibition) at 10uM [%]
47 | CSC(=Nc1ccc(Cl)cc1)N[n+]1ccccc1.[I-] | -58.8
48 | S=C(Nc1ccccc1)N1CCN(C/C=C/c2ccccc2)CC1 | -8.71
49 | CCOC(=O)C1CCCN(C(=O)c2ccc(CNc3c(N4CCC(C)CC4)c(=O)c3=O)cc2)C1 (stereo not shown) | 5.83
50 | CCS(=O)(=O)NCc1csc(-c2ccccc2)n1 | 18
51 | COc1cccc(Nc2ncccc2C(=O)O)c1 | 9.1
52 | CC(=O)Nc1ccc(S(=O)(=O)Nc2ccc3c(c2)OCCO3)cc1Cl | 15.5
53 | CCCCN(CCCC)CCNC(=O)CSCc1ccc(C)cc1.O=C(O)C(=O)O | -63.2
54 | COc1cccc(CN2CCCC(CNC(=O)c3ccc(F)cc3)C2)c1OC (stereo not shown) | -49.1
55 | COc1ccc(NC(=O)CCS(=O)(=O)c2cc3c(cc2Cl)NC(=O)CO3)cc1OC | 9.57
56 | CC(NC(=O)COc1ccccc1)C(c1ccccc1)N1CCN(C)CC1 (stereo not shown) | -9.29
57 | O=C(c1ccc2c(c1)N(Cc1ccccc1)CCS2)N1CCCCC1 | -32.9
58 | COC(=O)c1cc(C(=O)N2CCOCC2)cc([N+](=O)[O-])c1 | 21.7
59 | O=C(NCc1ccco1)/C(=C\C=C\c1ccccc1)NC(=O)c1ccco1 | -38.3
60 | COc1ccc(CCN(C)CCC(=O)Nc2cc(C)ccc2C)cc1OC | -55.6
61 | O=C(NCCCN1CCCCC1)c1ccc(CS(=O)c2ccc(F)cc2)o1 (stereo not shown) | -0.35
62 | CC[n+]1ccccc1/C=C1\Sc2ccc(C)cc2N1C.[I-] | -62.5
63 | CCNC(=O)CC1C(=O)N(c2cccc(C)c2)C(=O)N1CCC(C)C (stereo not shown) | -75
64 | COc1ccc(-c2c3c(=O)n(C)c(=O)n(C)c3cn2NC(C)=O)cc1 | 12.2
65 | COc1ccccc1C(=O)NCc1ccccn1 | 18.4
66 | CC(C)c1ccc(NC2CCCN(C(=O)CCN3CCOCC3)C2)cc1 (stereo not shown) | 0.518
67 | CCc1ccc(NC(=O)c2sc3nc(C)nc(N4CCN(c5ccccn5)CC4)c3c2C)cc1 | 5.47
68 | COc1cc(Br)cc(Br)c1OCC(=O)N/N=C/c1c(C)n(C)n(-c2ccccc2)c1=O | -23.1
69 | CC(C)N1CCN(Cc2nc(-c3ccccc3)cs2)CC1CCO (stereo not shown) | -47.7

Row | Compound | hERG current change (%, negative = inhibition) at 10uM [%]
70 | CCCCCCC1CC(/C(C)=N\NC(N)=O)OC1=O (stereo not shown) | -53
71 | Cn1c(=O)n(CC(=O)N2CCOCC2)c2ccccc21 | 3.76
72 | OC(CCCN1CCC(O)(c2ccc(Cl)cc2)CC1)c1ccc(F)cc1 (stereo not shown) | -75.7
73 | COc1ccc(-n2c(Cc3ccccc3)nc3ccccc3c2=O)cc1 | -92.8
74 | COC(CNC(=O)c1ccc2c(c1)ncn2C1CCCCCC1)OC | 4.09
75 | O=C(N/N=C/c1ccc(Cl)c([N+](=O)[O-])c1)c1cc(-c2ccccc2)nc2ccccc12 | 17.1
76 | C/C(=N\NC(=O)c1ccc(F)cc1)c1cccc(NC(=O)c2cccc(F)c2)c1 | 21.3
77 | COc1cc(OC)cc(-c2c(C#Cc3ccsc3)c3cc(-c4ccc5c(c4)OCCO5)ccc3n2C)c1 | 7.37
78 | COCCNS(=O)(=O)c1ccc(Cl)c(C(=O)NC2CCN(Cc3ccccc3)CC2)c1 | -1.21
79 | CC1CCCCN1S(=O)(=O)c1ccc(NC(=O)c2cccc(-n3cnnn3)c2)cc1 (stereo not shown) | -18.4
80 | Cc1ccc(-n2ncc(C(=O)N3CCN(C(=O)c4ccco4)CC3)c2C2CCN(C(=O)OC(C)(C)C)CC2)cc1C | 0.366
81 | Cc1ccc2nc(-c3ccc(NC(=O)CN4C(=O)NC(C)(c5ccc(OC(F)F)cc5)C4=O)cc3)sc2c1 (stereo not shown) | 12.4
82 | Cc1ccc2c(CSc3nnnn3C)cc(=O)oc2c1 | -42.4
83 | CCOC(=O)C1CCCN(C(=O)c2cnn3c(C(F)F)cc(-c4ccc(C)cc4)nc23)C1 (stereo not shown) | -38.4
84 | CC(NC(=O)C(C(=O)c1cccc([N+](=O)[O-])c1)n1cc(Cl)ccc1=O)c1ccccc1 (stereo not shown) | -15
85 | Brc1cccc(CNCCc2ccc3c(c2)OCO3)c1.O=C(O)C(=O)O | -24.9
86 | O=c1c(-c2ccc(O)cc2O)coc2cc(O)cc(O)c12 | -4.59
87 | CC(OC(=O)c1cccc([N+](=O)[O-])c1)C(=O)NCc1ccc2c(c1)OCO2 (stereo not shown) | -11.4
88 | O=C(COc1ccccc1)Nc1ccccc1N1CCN(c2ccccc2)CC1 | 1.02
89 | CCOc1ccccc1C(=O)Nc1cc(C(=O)NCC(C)C)ccc1Cl | 12
90 | O=C(c1ccccc1)N(Cc1cccs1)C1CCS(=O)(=O)C1 (stereo not shown) | 12
91 | COC(=O)CP(=O)(c1ccccc1)c1ccccc1 | 15.2
